# Screening results from PubChem BioAssay.
# TDP1 cell CPT – DT40-hTDP1 cell growth loss with CPT; chicken DT40 Tdp1-/-;hTDP1 cells + 20 nM CPT, ATP luminescence, 48 h; Potency, µM (series often up to 46.2 µM), inactives show at the highest dose activity change, negative = growth inhibition, hits mostly inhibitors; 420,000 compounds, 12% hits; note: potency is the fitted concentration of half-maximal effect; nearly all actives have a fitted effect of over 55% in size
#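 Chicken DT40 Tdp1-/- cells complemented with human TDP1, 400 cells/well, exposed to compounds plus 20 nM camptothecin for at least 48 h at 37 C; viability read as ATP content by CellTiter-Glo luminescence.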
# HT1080NT lethal – kills 2HG-producing HT-1080-NT fibrosarcoma cells; Potency, µM (series often up to 46.1 µM), for inactives: top-dose activity, negative = less viability, usual class: cytotoxic; HT-1080-NT fibrosarcoma viability, CellTiter-Glo ATP luminescence, 48 h; 360,000 compounds, 1.6% hits; AID 686970;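 note: NT is the 2HG producing partner of a matched IDH1 knockdown line; potency is the fitted concentration of half-maximal effect; 0% = DMSO-treated cells and -100% = media-only wells without cells; nearly all actives have a fitted effect of over 55% in size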
#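 Viability by CellTiter-Glo luminescence after 48 h compound exposure at 37C of HT-1080-NT cells (750/well, RPMI, 5% FBS). % activity scaled between DMSO wells and medium-only wells, then curve-fitted and categorized by curve class.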
# TDP1 cell noCPT – qHTS for Inhibitors of human tyrosyl-DNA phosphodiesterase 1 (TDP1): qHTS in cells in absence of CPT. DT40 Tdp1-/- hTDP1 cells, no CPT, ATP luminescence, 48 h. Potency, µM (highest dose often 46.2 µM), for the others: top-dose activity change, negative = growth inhibition, actives largely listed as inhibitors. 420,000 compounds, 15% hits. AID 686978, 2013; note: potency is the fitted concentration of half-maximal effect; nearly all actives have a fitted effect of over 55% in size
#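 A cellular qHTS used chicken DT40 cells lacking endogenous Tdp1 but carrying stably transfected human TDP1. Compounds were applied without camptothecin, and cell growth kinetics were judged by ATP-dependent luminescence after ≥48 hr.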
# ALOX12 inh – blocks human arachidonate 12S-lipoxygenase | P18054 | purified 12hLO, xylenol orange hydroperoxide absorbance | Potency, µM (titrated, usually from 108 µM), for inactives: at the top dose activity change, negative = inhibition, usual class: inhibitors | 580,000 compounds, 1.1% hits | AID 1671190; note: potency is the fitted concentration of half-maximal effect
# Target sequence (P18054 whole entry, looked up): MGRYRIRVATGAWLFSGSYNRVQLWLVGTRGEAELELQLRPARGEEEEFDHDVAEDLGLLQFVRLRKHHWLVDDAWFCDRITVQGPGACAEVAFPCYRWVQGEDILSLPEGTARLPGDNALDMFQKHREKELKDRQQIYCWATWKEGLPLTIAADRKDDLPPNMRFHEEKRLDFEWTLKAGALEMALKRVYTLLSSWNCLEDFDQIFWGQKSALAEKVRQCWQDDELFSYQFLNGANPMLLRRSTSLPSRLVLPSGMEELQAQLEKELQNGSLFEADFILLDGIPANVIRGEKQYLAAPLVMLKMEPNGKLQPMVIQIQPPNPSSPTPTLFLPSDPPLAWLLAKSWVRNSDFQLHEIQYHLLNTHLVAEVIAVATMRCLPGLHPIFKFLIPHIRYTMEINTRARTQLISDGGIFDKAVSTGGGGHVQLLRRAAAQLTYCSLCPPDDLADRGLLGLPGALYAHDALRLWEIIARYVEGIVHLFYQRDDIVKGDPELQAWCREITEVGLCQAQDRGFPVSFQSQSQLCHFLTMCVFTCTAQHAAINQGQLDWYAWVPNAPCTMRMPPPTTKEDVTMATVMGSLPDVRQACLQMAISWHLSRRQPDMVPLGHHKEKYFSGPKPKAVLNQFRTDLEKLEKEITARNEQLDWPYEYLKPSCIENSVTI
#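 Hydroperoxide product was detected by ferrous iron/xylenol orange as the 573 to 405 nm absorbance ratio. Arachidonic acid at 40 uM (final) was turned over for 30 min at room temperature by 150 nM human 12hLO, pH 7.0 Hepes buffer, after 15 min compound preincubation.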
# IL1B secr inh – blocks inflammasome-driven IL-1 beta release. AID 743279. THP-1 LPS/ATP IL-1B secretion, AlphaLISA, 16 h; hits give low values. 360,000 compounds, 4.7% hits. activity change, % at 57.5 µM; in the data active = activity change below about -50%; inconclusive = mostly about -30% to -49%
#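 THP-1 cells pretreated 1 hr with compounds (up to 57.5 uM final), then stimulated with LPS (250 ng/mL final) plus ATP (1.25 mM final); secreted IL-1B measured by AlphaLISA after 16 hr, decreased signal indicating inhibition.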
# HT1080 IDH1KD tx – toxicity to HT-1080 IDH1 knockdown cells (counter line) | 360,000 compounds, 2% hits | AID 686971 | HT-1080 IDH1 knockdown viability, ATP luminescence, 48 h | Potency, µM (doses to about 46.1 µM), without a hit: top-dose activity, negative = toxicity, hits mostly cytotoxic;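 note: potency is the fitted concentration of half-maximal effect; 0% = DMSO wells and -100% = cell-free medium wells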
#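 CellTiter-Glo luminescence after 48 h compound exposure at 37 degrees C of IDH1-knockdown HT-1080 cells in 5% FBS RPMI. %Activity scaled between DMSO wells and cell-free media wells, with curves fitted and assigned curve classes.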
# * marks the source's active call; other numbers are inactive results; ? = inconclusive; . = no result given; ! = a repeat was not active; [ ] = another dose, or the depositor's remark. The full list was thinned out, with hits kept by preference. Unless noted, calls come from the whole dose curve; as a rule, active = well fitted curve in the direction sought with a large enough effect; inconclusive = small, poorly fitted or top-dose-only effect, or another doubt; inactive = no such curve, though single readings can be large; an effect the other way counts as inactive or inconclusive. Unless noted, % is set by controls: 0 for no effect and ±100 for the full control effect.
SMILES,TDP1 cell CPT,HT1080NT lethal,TDP1 cell noCPT,ALOX12 inh,IL1B secr inh,HT1080 IDH1KD tx
Cc1nn(Cc2c(Cl)cccc2Cl)c(C)c1NC(=O)c1cc(C(C)C)on1,18.4µM*,?,20.6µM*,-2.2%,21.3,23.1µM*
CCNC(=O)c1cc2c(=O)n3cccc(C)c3nc2n(Cc2ccc(C)cc2)c1=N,18.4µM*,-8.3%,16.4µM*,0.0%,13.3,-6.6%
O=C(CN1CCc2ccccc2C1)N1N=C(c2ccco2)CC1c1cccs1 (configuration not stated),.,.,.,18.3%,.,.
COc1ccc(/C=C/C(=O)Nc2cccc(S(=O)(=O)NC3=NCCCCC3)c2)cc1OC,14.6µM*,-0.5%,8.2µM*,11.2%,-16.1,-11.8%
O=C(c1nnn2c1COC(c1ccc(Cl)cc1)C2)N1CCN(C(=O)c2c(F)cccc2F)CC1 (configuration not stated),.,.,.,41.5%,.,.
COc1ccc(NC(=O)CSc2nc(-c3ccco3)cc(C(F)(F)F)n2)c(OC)c1,-7.5%,.,-12.3%,-1.2%,.,.
CCOc1cccc(-c2cc(C(=O)NCCCN3CCOCC3)c3ccccc3n2)c1,.,.,.,-6.8%,.,.
O=C(Cn1nnnc1-c1ccc(Br)cc1)N1CCOCC1,.,.,.,-0.6%,.,.
CC(=O)c1ccc(N2CCCCC2)c(F)c1,1.4%,13.3%,-21.5%,0.5%,-21.5,25.2%
CCN1c2cc(C)ccc2-n2cccc2C12CCN(C(=O)Nc1cc(OC)ccc1OC)CC2,.,.,.,-27.3%,.,.
COc1ccc2ccccc2c1CN1CCSCC1,-6.2%,3.1%,-4.1%,1.58µM*,7.7,12.1%
COc1ccc(S(=O)(=O)N(C)c2nc3ccccc3n3c(CC(C)C)nnc23)cc1,25.9µM*,-25.8%,20.6µM*,-24.5%,21.4,-2.3%
COC(=O)CC(NC(=O)Cc1cccc(OC)c1)c1cccs1 (configuration not stated),.,.,.,-51.2%,.,.
COc1ccc(/C=N/Nc2snc(SC)c2C#N)cc1OC,16.4µM*,-29.2%,?,217.2%,-11.7,?
COCCn1nc2n(c1=O)CCN(S(=O)(=O)c1c(C)nn(C)c1C)CC2,.,.,.,3.4%,.,.
N#C/C(=C\c1ccc(-c2ccc(F)cc2F)o1)c1nc2ccccc2[nH]1,23.1µM*,.,13µM*,-17.1%,.,.
CCC(=O)Nc1ccc(Nc2nc(C)c([N+](=O)[O-])c(Nc3ccc(NC(=O)CC)cc3)n2)cc1,8.2µM*,6.3%,6.51µM*,?,6.5,-2.9%
COC(=O)[C@@]1(Cc2ccc(F)cc2)[C@H]2C(CC(=O)C(=O)N3CCCC3)C(=O)C[C@H]2CN1C(=O)c1ccccc1 (some centres not stated),?,?,?,-26.5%,-70.4*,?
O=C(COc1ccc(C2SCCCS2)cc1)Nc1ccc(F)cc1,.,.,.,-5.1%,.,.
O=C(Nc1c(C(=O)Nc2cccc(F)c2)oc2ccccc12)c1cc2ccccc2o1,18.4µM*,.,14.6µM*,-23.7%,.,.
COc1ccncc1-c1csc(C(O)c2ccccc2)n1 (configuration not stated),?,2.5%,-44.9%,16.0%,-11.0,16.3%
CN(CC1CCOC1)S(=O)(=O)c1ccc(F)cc1F (configuration not stated),.,.,.,38.5%,.,.
NNC(=O)c1cc2c(N3CCC(Cc4ccccc4)CC3)ncnc2s1,16.4µM*,?,23.1µM*,-3.1%,32.5,?
CCN(CC)S(=O)(=O)c1ccc(NC(=O)CSc2nc3ccccc3n2CC)cc1,.,.,.,-1.3%,.,.
O=C(CCc1nc2sc3c(c2c(=O)[nH]1)CCC3)NCc1ccccc1OC(F)(F)F,.,.,.,0.8%,.,.
SMILES,TDP1 cell CPT,HT1080NT lethal,TDP1 cell noCPT,ALOX12 inh,IL1B secr inh,HT1080 IDH1KD tx
Cc1ccc(-n2cccc2/C=C2/C(=N)N3C(=NC2=O)SN=C3S(C)(=O)=O)cc1,19.3%,-5.5%,-0.7%,?,-14.9,8.1%
Cc1ccccc1C(=O)NNC(N)=S,.,.,.,13.5%,.,.
CCOc1cc2[nH]c(=O)n(Cc3ccc(C(=O)N4CCN(c5cccc(Cl)c5)CC4)cc3)c(=O)c2cc1OCC,3.66µM*,.,2.59µM*,?,.,.
Cc1ccc(SC(c2ccccc2)C(Cn2cncn2)C(=O)c2ccccc2)cc1 (configuration not stated),?,0.3%,?,0.0%,-6.4,7.1%
CCN(CC)c1ccc(CNc2nc3ccccc3n2CCN2CCCCC2)cc1,4.61µM*,16.4µM*,?,?,-104.7*,?
O=C(/C(=C/c1ccc(Cl)cc1)c1nc2ccccc2o1)c1ccccc1,.,.,.,-8.1%,.,.
COc1cc(C(=O)N/N=C/c2cc([N+](=O)[O-])cs2)cc(OC)c1OC,0.82µM*,2.91µM*,1.03µM*,17.9%,22.4,1.46µM*
O=C(c1cc(-c2ccncc2)nc2ccccc12)N1CCN(Cc2ccccc2)CC1,20.6µM*,-6.1%,20.6µM*,-14.2%,-59.6*,-4.2%
CCN1CCC(N2CCC(Oc3ccccc3-c3nc(-c4ccncc4)no3)C2)CC1 (configuration not stated),.,.,.,52.4%,.,.
CCOc1ccc(S(=O)(=O)Nc2cccc(-c3ccc(N4CCCC4)nn3)c2)cc1,7.31µM*,.,?,?,.,.
COc1ccc(OCCNC(=O)C2(C)CCN2Cc2ccc3ccccc3c2)cc1 (configuration not stated),29.1µM*,?,16.4µM*,-0.8%,-13.6,?
COc1ccc(-c2c(NC(=O)c3ccc([N+](=O)[O-])cc3)oc3ccccc3c2=O)cc1,.,.,.,-22.3%,.,.
COc1ccccc1C(=O)NC(CCSC)C(=O)NNC(=O)c1ccccc1O (configuration not stated),?,-26.5%,29.1µM*,?,71.7,?
CCN(CC)S(=O)(=O)c1ccc(C(=O)NCc2n[nH]c(=S)n2Cc2ccccc2)cc1,-8.5%,8.4%,-2.1%,25.1µM*,74.9,?
Cn1c(=O)c2c(nc(N3CCC(Cc4ccccc4)CC3)n2CC(=O)c2ccccc2)n(C)c1=O,.,.,.,7.4%,.,.
O=C(Cn1nc(Cc2ccncc2)c2ccccc2c1=O)Nc1ccc(Oc2ccccc2)cc1,.,.,.,0.3%,.,.
Cn1c(-c2ccc(F)cc2)cnc1NCc1cccc(F)c1,?,5.9%,18.4µM*,?,-11.9,?
CCOc1ccc(C(=O)NCC(=O)NCC(c2ccc(OC)cc2)N2CCCC2)cc1 (configuration not stated),-3.7%,-4.6%,5.5%,4.4%,-23.2,-11.1%
Cc1ccc(C(=O)N2CCC3(CC2)NC(=O)N(c2ccccc2)N3)cc1F,.,.,.,3.98µM*,.,.
